SMILES strings stand for the structures. Values without a mark were called inactive. Active and inactive are the calls of the source. Calls come from the whole dose curve; as a rule, active = well fitted activation curve with a large enough effect; inconclusive = small, poorly fitted or top-dose-only effect; inactive = no such curve, though single readings can be large or run the other way.

Sequence of Parathyroid hormone/parathyroid hormone-related peptide receptor (Homo sapiens) (Q03431 whole entry, looked up): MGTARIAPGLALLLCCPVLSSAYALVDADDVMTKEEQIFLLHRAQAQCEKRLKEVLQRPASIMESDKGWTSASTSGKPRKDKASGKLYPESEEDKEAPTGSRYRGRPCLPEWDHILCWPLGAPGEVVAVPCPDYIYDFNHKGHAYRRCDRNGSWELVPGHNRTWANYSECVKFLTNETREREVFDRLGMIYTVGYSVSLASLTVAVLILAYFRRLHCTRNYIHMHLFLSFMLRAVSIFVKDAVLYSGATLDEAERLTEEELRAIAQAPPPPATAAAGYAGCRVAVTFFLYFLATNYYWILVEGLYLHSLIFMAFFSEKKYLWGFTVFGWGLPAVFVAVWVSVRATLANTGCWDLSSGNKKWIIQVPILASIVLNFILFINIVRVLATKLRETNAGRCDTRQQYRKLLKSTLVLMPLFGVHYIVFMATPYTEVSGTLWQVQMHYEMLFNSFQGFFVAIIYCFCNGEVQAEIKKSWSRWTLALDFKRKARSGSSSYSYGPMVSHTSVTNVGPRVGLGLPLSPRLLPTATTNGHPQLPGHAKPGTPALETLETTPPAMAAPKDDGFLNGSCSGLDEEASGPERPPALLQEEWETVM

The target in this experiment is Parathyroid hormone/parathyroid hormone-related peptide receptor (Homo sapiens) (UniProt Q03431). The experiment can be described thus: qHTS for PTHR1 Agonists: Optimization Screen against the NCGC LOPAC library (AID 1347079). Note: 0% is about no effect. Particulars: HEK293 GP2 PTHR1 GloSensor cAMP luminescence, 1 h; series mostly up to 57.1 µM; activation: at the top concentration. An excerpt:
The goal of the proposed studies is to discover new compounds that act as potent agonists on the parathyroid hormone receptor type-1 (PTHR1). The PTHR1 plays critical roles in maintaining blood calcium and phosphate levels, as well as in controlling bone remodeling. PTHR1 agonists could thus be useful for treating diseases such as hypoparathyroidism and osteoporosis. In the former disease, an agonist drug would help maintain normal blood calcium and phosphate levels under conditions of parathyroid hormone deficiency. In the latter disease, an agonist drug would stimulate new bone formation and thus reduce the risk of fracture, under conditions of bone fragility, as occurs in aging. We performed an optimization assay of the quantitative high-throughput screening (qHTS) for the parathyroid hormone receptor type-1 (PTHR1) against the NCGC LOPAC library collection of […] compounds using a unique HEK-293-derived cell line (GP2) that expresses the PTHR1 and a GloSensor cAMP reporter construct. Increase in signal (activation / agonist) is the desired outcome for compounds of interest. NIH Chemical Genomics Center [NCGC] NIH Molecular Libraries Probe Production Centers Network [MLPCN] MLPCN Grant: P01 DK011794 Assay Submitter (PI): Thomas Gardella PhD, Massachusetts General Hospital
Reagents / Controls: M-PTH (1-15) peptide hormone fragments was provided by the assay provider and was used as a control. Column 1 was treated with M-PTH titration (1:2 dilution) beginning with a final concentration of 10uM. Column 2 was treated with M-PTH final concentration of 10uM. Columns 3 and 4 were treated with DMSO only to assess background and noise signal. Assay Steps: Four microLiter of cells suspension was dispensed in a 1536-well assay plate at a final density of 3000 cells/well. The plates were incubated overnight, after which 4uL of 0.5mM of BloTium Luciferin plus 0.5mM IBMX was added. Next, the plate was incubated at 37C for 1hr before 23nL of compound (at various final concentrations from 40uM to 0.32uM) and control were added using a 1536-well array Kalypsys pin-tool. The treated plates were again incubated at 37C for another hour. Luminescence signal was obtained using the PerkinElmer ViewLux plate reader after 15min or room temperature incubation.
As to `CC(C)C[C@H](NC(=O)[C@@H](O)[C@H](N)Cc1ccccc1)C(=O)O`, the “activation” value is -22.2%. Same read-out and setting: the figure for `Cc1cnc(NC(=O)C2=C(O)c3ccccc3S(=O)(=O)N2C)s1` is -19%. Same read-out and setting: the figure for `NNCCc1ccccc1` is 39.1%. `Cc1oncc1C(=O)Nc1ccc(C(F)(F)F)cc1`: the “activation” value is 22.8%. The same measure, in the same setting: the figure for `Nc1nc2ccc(OC(F)(F)F)cc2s1` is -36.5%; for `O=c1[nH]cnc2[nH]ncc12` it is -37.2%. On to `NCCCC(N)(C(=O)O)C(F)F` (stereo not given), for which the “activation” value is 1.22%. Same read-out and setting: the figure for `Cc1cn[nH]c1` is 30.5%; for `C1COC(NC(C2CC2)C2CC2)=N1` it is 0%. Still for that read-out and setting: the figure for `Cc1[nH]c(=O)c(C#N)cc1-c1ccncc1` is 3.1%; for `CCOC(=O)N1CCC(=C2c3ccc(Cl)cc3CCc3cccnc32)CC1` it is 29.7%.

Regarding `Cn1cnc([N+](=O)[O-])c1Sc1ncnc2nc[nH]c12`, the “activation” value was -31.3%. On the same count and under the same terms, the figure for `Cc1ccccc1C(OCCN(C)C)c1ccccc1` (stereo not given) is 33.5%; for `CNC[C@H](O)c1cccc(O)c1` it is 12.4%. `CC(C)(Sc1ccc(CCN(CCCCC2CCCCC2)C(=O)NC2CCCCC2)cc1)C(=O)O`: the “activation” value is -25.5%. On the same count and under the same terms, the figure for `Nc1nc2c(ncn2COCCO)c(=O)[nH]1` is -36.9%; for `C[C@]12CCC(=O)C=C1CC[C@@H]1[C@@H]2[C@@H](O)C[C@@]2(C)[C@H]1CC[C@]2(O)C(=O)CO` it is -18.4%. On the same count and under the same terms, the figure for `N=c1nc(N2CCCCC2)cc(N)n1O` is 8.72%; for `CC(C)NCC(O)COc1ccc(COCCOC(C)C)cc1` (stereo not given) it is 8.81%.

As to `O=C1CCC(N2C(=O)c3ccccc3C2=O)C(=O)N1` (stereo not given), the “activation” value was -33.8%. As for `O=NN(CCCl)C(=O)NCCCl`, the “activation” value is -2.18%. With `CCn1cc(C(=O)O)c(=O)c2cc(F)c(N3CCNC(C)C3)c(F)c21` (stereo not given), the “activation” value is -17.8%. For `Cc1cccc(-c2[nH]c(C(C)(C)C)nc2-c2ccc3nccnc3c2)n1`, the “activation” value is 1.79%. On the same count and under the same terms, the figure for `Clc1cccc(Cl)c1NC1=NCCN1` is -28.7%; for `CCC(C)N(C)C(=O)c1cc2ccccc2c(-c2ccccc2Cl)n1` (stereo not given) it is -27%; for `CN1CCN(CCCN2c3ccccc3Sc3ccc(C(F)(F)F)cc32)CC1` it is 16.8%.

`Cc1ccc(N(CC2=NCCN2)c2cccc(O)c2)cc1`: the “activation” value was -15.2%. Turning to `CC(C)(C)NCC(O)c1ccc(O)c(CO)c1` (stereo not given), the result was inactive. Take `NC(=O)c1cnccn1`: the “activation” value is 2.7%.

`CCCCNc1cc(C(=O)O)cc(S(N)(=O)=O)c1Oc1ccccc1`: the “activation” value is 9.46%. On the same count and under the same terms, the figure for `Cc1[nH]c(=O)c(C#N)cc1-c1ccc2nccn2c1` is 34.8%; for `O=C(O)COCCN1CCN(C(c2ccccc2)c2ccc(Cl)cc2)CC1` (stereo not given) it is -5.06%; for `N[C@@H]1CONC1=O` it is -3.27%. Still for that read-out and setting: the figure for `CCOC(=O)C1=C[C@]2(CC)CCCN3CCc4c(n1c1ccccc41)[C@@H]32` is 25.3%; for `Cc1cc2c(C(C)C)c(O)c(O)c(C=O)c2c(O)c1-c1c(C)cc2c(C(C)C)c(O)c(O)c(C=O)c2c1O` it is -38.2%; for `CCN(CC)CCCC(C)Nc1ccnc2cc(Cl)ccc12` (stereo not given) it is -37.9%. Still for that read-out and setting: the figure for `OC(CCN1CCCCC1)(c1ccccc1)C1CC2C=CC1C2` (stereo not given) is -37.8%; for `OC(CN1CCC(Cc2ccc(F)cc2)CC1)c1ccc(Cl)cc1` (stereo not given) it is -22.4%. For the compound `O=c1n(CCCN2CCN(c3cccc(Cl)c3)CC2)nc2ccccn12`, the “activation” value is 2.44%. The same measure, in the same setting: the figure for `O=C1CCc2cc(OCCCCc3nnnn3C3CCCCC3)ccc2N1` is -37.9%.

The record behind these values is PubChem BioAssay (NCATS).
